In all, about 190,000 compounds went through this assay and about 3,500 (1.8%) were called active. For the sample, actives were picked, then their nearest neighbours and some compounds at random. Values without a mark were called inactive.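 Rule for the calls: active = inhibition above a set limit, 3 SD over mean compound inhibition (cut at about 8.4% in these data); inactive = the rest.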

A short description of this test: RAM signaling blockers in budding yeast – dse1pr::URA3 reporter, 5-FOA selection, primary screen (AID 868).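 Note: 0% = DMSO-only wells with no growth and 100% = 10 µM 1-NA-PP1 full growth; inhibition rescues growth on 5-FOA so higher OD means more RAM inhibition.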 The conditions noted are these: S. cerevisiae dse1pr::URA3 reporter, 5-FOA growth OD615, 2 d; at 50 µM; stronger effect = higher value; analog-sensitive cbk1-as2 kinase mutant strain.
A word on the inhibition: it is the relative decrease from the control value, in per cent. As to `O=C(Nc1ccccc1)N1CCN(C(=O)Nc2ccccc2)CC1`, the inhibition was 2.76%. With `CC(C)Oc1ccc(CCc2n[nH]c(=S)n2Cc2ccccc2)cc1`, the inhibition was 6.59%. To `C/C(=C\c1ccco1)C1Nc2cccc3cccc(c23)N1` belongs 8.69% (active); to `COc1ccc(C2CC(c3cccs3)=NN2C(=O)COC(=O)c2cc3ccccc3cc2O)cc1OC` (stereo unspecified), 4.23%. To `COCCNC(=S)N1CCC(NC(=O)C23CC4CC(CC(C4)C2)C3)CC1` belongs -0.25%; to `COc1ccc(NC(=O)C2CCCN(S(=O)(=O)c3cccc4cccnc34)C2)cc1OC` (stereo unspecified), -0.46%. To `FC(F)(F)c1cccc(Cc2noc(CN3CCC(N4CCCCC4)CC3)n2)c1` belongs 0.6%. Turning to `Cc1ccccc1NS(=O)(=O)CCCCC(Cl)(Cl)Cl`, the inhibition was 1.86%.

Consider `O=[N+]([O-])c1cccc(Nc2c3ccccc3nc3ccccc23)c1`, for which the inhibition was 0.27%. In the case of `CNC(=O)c1[nH]cnc1C(=O)N[C@@H](CC(C)C)C(=O)OC(C)(C)C` it was 0.13%. To `CN(C)c1ccc(C2Nc3ccccc3C(=O)N2NS(=O)(=O)c2ccccc2)cc1` (stereo unspecified) belongs 1.39%; to `O=C(CSc1ccc([N+](=O)[O-])cn1)Nc1ccc(N2CCOCC2)cc1`, 2.94%; to `Clc1ccc2nc(CSc3ccccc3)cn2c1`, 0.13%. To `CN(CC(=O)Nc1ccc(S(=O)(=O)N2CCCC2)cc1)Cc1ccc(Cl)c(Cl)c1` belongs -0.13%.

Consider `C(=N\N1CCN(c2ccccn2)CC1)/C1=C(N2CCOCC2)C(=C/c2ccccc2)/CC1`, for which the inhibition is -0.25%. In the case of `COc1ccccc1CNC(=O)CCCn1c(=O)c2ccccc2n(CC(=O)NC2CCCC2)c1=O` it was 1.5%; in that of `O=C(NCc1ccccc1)[C@H]1C[C@@H]1[C@H](NP(=O)(c1ccccc1)c1ccccc1)c1ccccc1`, 19% (active). `O=C(CC1C(=O)NCCN1Cc1ccc(-c2ccccc2)cc1)NCc1ccncc1` (stereo unspecified): the inhibition was -0.27%.

For `COc1cccc(C(=O)Nc2ccc(N3CCCC3)cc2)c1`, the inhibition is 1.61%. To `O=C(c1ccc(F)cc1)c1cn(Cc2ccc(F)cc2)c2cc3c(cc2c1=O)OCCO3` belongs 9.62% (active). In the case of `c1ccc(CSc2nnc(-c3ccco3)c(-c3ccco3)n2)cc1` it was 0.53%; in that of `Cc1ccc(C(=O)NC(=S)Nc2ccccc2C)cc1`, -0.37%; in that of `CCN(C(=O)CSc1nc2ccccc2n1CC)C1CCS(=O)(=O)C1` (stereo unspecified), 0.65%. To `CCOc1ccc(C(=O)Nc2cc(OC)ccc2OC)cc1` belongs 0.11%; to `O=C(OCC(=O)c1cccs1)C1=COCCO1`, 0.33%.

Consider `CC(=O)NC1C(OCc2ccccc2)OC(COC(C)=O)C(OC(C)=O)C1OC(C)=O` (stereo unspecified), for which the inhibition is 1.66%. To `O=C(COC(=O)/C(=C/c1cccs1)c1cccs1)NCc1ccccc1Cl` belongs 14% (active); to `CN1CCC(=NNC(=O)CN(c2cccc(Cl)c2)S(C)(=O)=O)CC1`, -0.4%; to `Cc1ccc(NC(=O)c2csc3c2CCCC3)cc1`, 0.75%. In the case of `Nc1nc(SCc2ccc([N+](=O)[O-])cc2)c2ncn(C3OC(CO)C(O)C3O)c2n1` (stereo unspecified) it was 1.26%; in that of `COc1ccc(S(=O)(=O)N(C)CC(=O)Nc2ccc3c(c2)OCCO3)cc1OC`, 9.23% (active); in that of `CCCC(NS(=O)(=O)c1ccc(OC)cc1)C(=O)O` (stereo unspecified), 0%. In the case of `CCCC(C(=O)n1nc(C)cc1C)C(NS(=O)(=O)c1ccc(C)cc1)c1ccccc1` (stereo unspecified) it was 11.7% (active); in that of `CC(Sc1nnnn1C)C(=O)NC(=O)NC1CCCCC1` (stereo unspecified), 0.61%. As to `N#Cc1ccc(-c2nc3cc(C#N)c(C#N)cc3nc2-c2ccccc2)cc1C#N`, the inhibition was 1.25%. As to `C/C(N)=C(/C#N)C(=O)COC(=O)CNS(=O)(=O)c1ccc(C)cc1`, the inhibition is -0.96%. To `CCN(CC)S(=O)(=O)c1ccc(N(C)Cc2cccc(OC)c2OC)nc1` belongs 2.24%; to `O=C(NC(=S)Nc1ccc(S(=O)(=O)N2CCOCC2)cc1)c1ccccc1[N+](=O)[O-]`, 3.57%.

Regarding `C=CCn1c(N)c(S(=O)(=O)c2cccs2)c2nc3ccccc3nc21`, the inhibition was 1.69%. On to `COc1ccc(/C=C/C(=O)OCC(=O)Nc2cccc(Oc3ccccc3)c2)c(OC)c1`, for which the inhibition is 16.7% (active).

As for `N#Cc1c(C(F)(F)F)cc(-c2ccc(Cl)cc2)nc1SCC(=O)O`, the inhibition is 2.99%. In the case of `O=C(/C=C/c1ccc(Cl)cc1)Nc1ccc(S(=O)(=O)Nc2ncccn2)cc1` it was 8.46% (active); in that of `Cc1cc(C(=O)N/N=C/c2ccccc2[N+](=O)[O-])c(C)o1`, 1.55%; in that of `CCCCN1C(=O)c2ccc(C(=O)Nc3ccc(S(=O)(=O)N(C)C)cc3)cc2C1=O`, 3.73%. To `CC(C)Nc1nnc(SCC(=O)c2c[nH]c3ccccc23)s1` belongs 0.26%; to `COc1cccc(-n2c(=S)sc3c(=O)n(-c4ccccc4OC)c(SCC4OCCO4)nc32)c1`, 7.01%. To `COc1ccc(-c2noc(-c3ccc(C)cc3)n2)cc1` belongs 7.68%.

As for `COc1ccc(/C(C)=N/NC(=O)CCC(=O)Nc2ccc(Cl)cc2Cl)c(OC)c1`, the inhibition is 0.4%. For `CCOc1ccc(Cn2c(SCCCCC#N)nc3c2c(=O)n(C)c(=O)n3C)cc1OCC`, the inhibition was 1.06%.

On to `O=C(COC(=O)Cn1cnc2ccccc2c1=O)NCc1ccccc1Cl`, for which the inhibition was 0%. In the case of `CC1=C(C(=O)Nc2ccccc2)C(c2ccco2)C(C#N)=C(SCC(N)=O)N1` (stereo unspecified) it was -0.14%; in that of `CN(C)S(=O)(=O)c1cccc(NC(=O)COC(=O)C2(c3ccccc3F)CCCC2)c1`, 15.4% (active); in that of `CSc1nc2c(c(=O)[nH]1)C(c1cccc(Cl)c1Cl)CC(=O)N2` (stereo unspecified), 5.93%. In the case of `CCNC(=O)CC1C(=O)N(c2ccc(F)cc2)C(=O)N1Cc1cccs1` (stereo unspecified) it was 0.28%. To `COc1ccc(/C=C2/C(=O)OCc3cc(OC)c(OC)cc32)c(OC)c1` belongs 7.31%; to `CN(C)C(CNC(=O)Cc1ccc([N+](=O)[O-])cc1)c1ccccc1` (stereo unspecified), -0.62%; to `Cc1ccc(N=Nc2c(C)[nH]n(-c3ccccc3)c2=O)cc1`, 13.2% (active).

`COC(=O)N/N=C/c1ccc(-c2ccc(Cl)c(Cl)c2)o1`: the inhibition was 1.74%. To `Nc1nnc(SCC(=O)Nc2ccc3nc(SCC(=O)Nc4ccccc4)sc3c2)s1` belongs 9.31% (active). On to `O=c1c2ccccc2c(-c2ccccc2)nn1Cc1ccccc1`, for which the inhibition is 6.51%. To `O=C(C1=C[C@H](c2ccc(C(F)(F)F)cc2)C[C@H](OCc2ccc(CO)cc2)O1)N1CCN(Cc2ccccc2)CC1` belongs 2.29%; to `NS(=O)(=O)c1cccc(NC(=O)COC(=O)/C=C/c2ccco2)c1`, 0.38%. To `N#C/C(=C\C1=C(N2CCOCC2)C(=C\c2ccccc2)/CC1)C(=O)Nc1ccccc1F` belongs 11.8% (active). In the case of `O=C(Nn1cnc2ccccc2c1=O)c1ccccc1` it was 1.22%. Regarding `CCn1c(Cc2ccccc2)nnc1SCC(=O)Nc1ccccc1`, the inhibition is 1.42%. For `CC1CC(C)(C)NC(=S)N1CCC(=O)N1CCN(Cc2ccccc2)CC1` (stereo unspecified), the inhibition was -0.49%. Consider `Cc1ccc(N=Cc2c(O)cc(C)oc2=O)c(C)c1`, for which the inhibition was 0.38%. Regarding `Cc1ccccc1-c1nc(CS(=O)(=O)CC(=O)N2CCc3ccccc3C2)c(C)o1`, the inhibition was 3.54%.

Consider `COC(=O)CSc1nc2c(c(C3CC=CCC3)c1C#N)CCC2` (stereo unspecified), for which the inhibition is 8.53% (active). In the case of `Cc1cc(OC(=O)c2ccccc2Cl)ccc1N1C(=O)CCC1=O` it was -1.28%. In the case of `S=C(NCc1ccc(Cl)cc1)NC12CC3CC(CC(C3)C1)C2` it was 5.19%; in that of `O=C(C(=O)N1CCc2ccccc2C1)N1CCc2ccccc2C1`, -0.82%; in that of `COc1ccc(C2C=C(c3ccc(Br)cc3)Nc3nc(NS(C)(=O)=O)nn32)cc1` (stereo unspecified), 13.4% (active). In the case of `COC(=O)c1sc(NC(=O)c2csc3c2CCCC3)nc1C` it was 3.89%; in that of `CCOCCCNC(=O)C(NC(=O)c1ccccc1O)c1ccccc1` (stereo unspecified), 0%; in that of `C=C(C)C1CC=C(C)/C(=N/NC(=O)CCCNc2cccc(C)c2)C1` (stereo unspecified), 0.96%. With `NC(=O)COC(=O)c1cc(S(=O)(=O)N2CCN(c3ccccc3)CC2)ccc1Cl`, the inhibition was 5.02%. As for `CCC(CC)C(=O)Nc1ccc(S(=O)(=O)Nc2nccs2)cc1`, the inhibition is 1.58%. In the case of `O=C(CSc1nc2ccccc2o1)N1c2ccccc2Sc2ccc(Cl)cc21` it was 3.58%; in that of `Cc1noc(NS(=O)(=O)c2ccc(NC(=O)C34CCC(CC3)C4)cc2)c1C`, 2.19%.

Consider `CC1CCN(C(=S)c2ccc(-c3ccc(Cl)cc3Cl)o2)CC1`, for which the inhibition is 15.1% (active).

Turning to `COc1ccc(NC(=O)Cn2c(=O)n(Cc3ccco3)c(=O)c3ccccc32)cc1`, the inhibition was 2.68%. `CCOCC(=O)Nc1sc2c(c1C(=O)OCC)CCCC2`: the inhibition was 2.1%.

Turning to `COc1ccc(CCNC2=C(Cl)C(=O)N(Cc3ccccc3)C2=O)cc1OC`, the inhibition was 8.57% (active).

Consider `Cc1ccccc1C(=O)Nc1ccc(N2CCCCCC2)cc1`, for which the inhibition was 1.43%. Regarding `Fc1ccc(CSc2nnc(-c3cc4c(s3)-c3ccccc3CC4)o2)cc1`, the inhibition was 22.2% (active). To `Cc1cccc(CN2CCN(Cc3cnn(-c4ccccc4F)c3)CC2CCO)n1` (stereo unspecified) belongs -0.13%. In the case of `COc1ccc(NC(=O)COC(=O)CNC(=O)C2CCCCC2)cc1`, the inhibition was 0.13%. To `Cc1ccc(NC(=S)NC(=O)c2ccc(-c3ccccc3)cc2)c(C)c1` belongs 8.7% (active); to `CC(C)c1cc(NCc2ccccn2)n2c(nc3ccccc32)c1C#N`, -0.26%. In the case of `O=C(CSc1nc(O)c(Cc2ccccc2)c(=O)[nH]1)Nc1nc2c(s1)CCCC2` it was 2.38%.

The values are drawn from PubChem BioAssay AID868 (SRMLSC, 2007).
